According to PubChem BioAssay AID686978 (National Center for Advancing Translational Sciences (NCATS), 2013):
Hit rate of the full screen: of about 420,000 compounds, about 64,000 (15%) were called active. Inconclusive results (about 27%) are left out. Calls come from the whole dose curve; as a rule, active = well fitted inhibition curve with a large enough effect; inconclusive = small, poorly fitted or top-dose-only effect; inactive = flat fitted curve, though single readings scatter. Only a sample is shown.

assay: qHTS for Inhibitors of human tyrosyl-DNA phosphodiesterase 1 (TDP1): qHTS in cells in absence of CPT; conditions: DT40 Tdp1-/- hTDP1 cells, no CPT, ATP luminescence, 48 h; activity change, negative = growth inhibition: at 46.2 µM (top of the series); note: nearly all actives have a fitted effect of over 55% in size
Method in brief: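 Camptothecin absent (DMSO only). Human TDP1-complemented DT40 knockout cells, 400 cells/well, 37 °C for minimum 48 hr; ATP measured via CellTiter-Glo, 30 min dark incubation, luminescence.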
% is set by controls: 0 for no effect and ±100 for the full control effect; potency is the fitted concentration of half-maximal effect.

Row | Structure (SMILES) | activity change, negative = growth inhibition | Potency
1 | COc1ccc(C2/C(=C(/O)c3ccc4c(c3)CC(C)O4)C(=O)C(=O)N2Cc2ccncc2)cc1 (stereo not drawn) | 2.22% (inactive) | –
2 | CC(C)c1ccc(NS(=O)(=O)c2cn(C)c(=O)n(C)c2=O)cc1 | -14.9% (inactive) | –
3 | COc1ccc2c(c1)c(=O)c(S(=O)(=O)c1ccc(F)cc1)cn2CC(=O)Nc1ccc(C)cc1C | 24.6% (inactive) | –
4 | O=C1CN(C(=O)Nc2ccccc2C(F)(F)F)C(c2ccccc2)c2c(sc3c2CCCC3)N1 (stereo not drawn) | – | 18.4 µM (active)
5 | CC1(C)CC(CCC(=O)Nc2ccccc2Cl)C(=O)O1 (stereo not drawn) | -15.7% (inactive) | –
6 | COc1ccc(N2CCN(CCNC(=O)c3nnc(Cc4c(F)cccc4Cl)o3)CC2)cc1 | -19.9% (inactive) | –
7 | CCCCc1ccc(NC(=O)NCc2cccnc2)cc1 | -28.2% (inactive) | –
8 | CS(=O)(=O)N1CCN(c2ccc(C(=O)NC3C4CC5CC(C4)CC3C5)cc2[N+](=O)[O-])CC1 (stereo not drawn) | – | 23.1 µM (active)
9 | Cc1ccsc1C1C(C#N)=C(N)OC2=C1C(=O)CC(C)C2 (stereo not drawn) | 11.3% (inactive) | –
10 | O=C(CN1C(=O)c2cccc3cccc(c23)C1=O)N1CCCCC1 | -23.4% (inactive) | –
11 | Cc1cc(C)c(S(=O)(=O)c2cc(F)ccc2C)c(=O)[nH]1 | -0.186% (inactive) | –
12 | O=C1NC[C@@H](Cc2ccc(O)cc2)N(CCc2cccc(F)c2)C1=O | -8.23% (inactive) | –
13 | Cc1cc(OC(C)C(=O)Nc2ccc(S(=O)(=O)Nc3onc(C)c3C)cc2)cc(C)c1Cl (stereo not drawn) | 5.09% (inactive) | –
14 | Cc1ccc(C(=O)NNC(=O)CSc2nnc3ccccn23)cc1 | -0.0604% (inactive) | –
15 | CCNC(=S)N1CCN(C(=O)c2ccco2)CC1 | -11.5% (inactive) | –
16 | Cc1ccc(CSc2nc3ccsc3c(=O)n2CCC(C)C)cc1 | – | 23.1 µM (active)
17 | Cc1ccc(S(=O)(=O)N2CCC(N3CCCCCC3)CC2)cc1 | -12.8% (inactive) | –
18 | COc1ccccc1N1CCN(C(=O)C(=O)N/N=C/c2ccccc2F)CC1 | 1.79% (inactive) | –
19 | O=C(c1cccs1)N(Cc1cc2ccccc2[nH]c1=O)CC1CCCO1 (stereo not drawn) | 2.95% (inactive) | –
20 | COc1ccc2[nH]c(=O)c(C3c4cc(OC)c(OC)cc4CCN3C(=O)c3ccco3)cc2c1 (stereo not drawn) | -28.5% (inactive) | –
21 | CCCS(=O)(=O)NC(=O)C1(C)CCCN(C(=O)c2cccs2)C1 (stereo not drawn) | 1.68% (inactive) | –
22 | COc1ccc(CNC(=O)c2ccc3c(c2)nc2n3CCOC2)c(OC)c1 | -1.39% (inactive) | –
23 | Cc1ccccc1C(OCCN(C)C)C1CCCCC1 (stereo not drawn) | – | 29.1 µM (active)

Row | Structure (SMILES) | activity change, negative = growth inhibition | Potency
24 | CCOC(=O)C(NC(C)=O)C(=O)Nc1ccc(OC)cc1 (stereo not drawn) | -3.87% (inactive) | –
25 | COC(=O)c1ccc(COC(=O)C2CCN(S(=O)(=O)c3c(Cl)cccc3Cl)CC2)o1 | -2.71% (inactive) | –
26 | COC(=O)c1cn(CC(=O)NCc2cccs2)c2ccccc12 | 0.284% (inactive) | –
27 | CC(C)OC(=O)c1ccc(NCc2cc(O)ccc2O)cc1Cl | – | 2.59 µM (active)
28 | CC(C)Cc1ccc(C(C)C(=N)N)cc1 (stereo not drawn) | – | 6.51 µM (active)
29 | O=C(COc1cccc(F)c1)Oc1ccc(C(=O)c2ccccc2)cc1 | -2.56% (inactive) | –
30 | C/C=C(/C)C(=O)Nc1cccc(C2=NOC3(C2)C[C@@H](C(N)=O)N(C(=O)C2(C)CC2)C3)c1 (stereo partly drawn) | -16.5% (inactive) | –
31 | Cn1nccc1CNC(=O)c1ccnn1C | 8.62% (inactive) | –
32 | CC(N)(C(=O)O)c1ccc(-c2nn[nH]n2)cc1 (stereo not drawn) | -9.19% (inactive) | –
33 | Cc1ccc(NS(=O)(=O)c2ccc3c(c2)NC(=O)CO3)cc1 | -24% (inactive) | –
34 | O=C1CSC(c2ccc(Cl)cc2)N1 (stereo not drawn) | -7.34% (inactive) | –
35 | COc1cc(/C=C/C(=O)O)cc(S(=O)(=O)Nc2ccccc2C(=O)NCCc2ccccc2)c1OC | 0.839% (inactive) | –
36 | COc1ccc(CCNc2ncnc3nc[nH]c23)cc1OC | – | 11.6 µM (active)
37 | O=C(Nc1nc2ccc([N+](=O)[O-])cc2s1)c1ccncc1 | -13.7% (inactive) | –
38 | CCOc1ccc(NC(=O)CN(C)C(=O)c2c(C)noc2C)cc1OCC | -7.57% (inactive) | –
39 | Cc1cc(NC(=O)COC(=O)c2ccc(F)c(S(=O)(=O)N3CCOCC3)c2)no1 | 0.35% (inactive) | –
40 | CCc1ccc(NC2Nc3cc(C)nn3S2)cc1 (stereo not drawn) | -0.765% (inactive) | –
41 | CCOC(=O)C1CCN(C(=O)CN2C(=O)c3cccnc3Oc3ccc(C)cc32)CC1 | 10.2% (inactive) | –
42 | O=C(O)CCn1c(Cc2ccccc2)nc2ccccc21 | 4.29% (inactive) | –
43 | COc1ccc(NC(=S)N2CCc3cc(OC)c(OC)cc3C2)cc1 | -5.78% (inactive) | –
44 | CCN(CC)S(=O)(=O)c1ccc(N2CCOCC2)c(NC(=O)c2ccc(=O)n(C)n2)c1 | 2.16% (inactive) | –
45 | CCN1CCN(C2CCCCC2NS(=O)(=O)c2ccc(Cl)cc2)CC1 (stereo not drawn) | 4.44% (inactive) | –
46 | CCC(C)(C)NC(=O)C(c1ccccn1)N(C(=O)c1csnn1)c1ccccc1 (stereo not drawn) | -21.4% (inactive) | –

Row | Structure (SMILES) | activity change, negative = growth inhibition | Potency
47 | Cc1nn(CC(=O)Nc2ccc(N(C)C)cc2)c(C)c1[N+](=O)[O-] | -26.8% (inactive) | –
48 | COc1ccc2nc(-c3ccccn3)ccc2c1 | – | 3.26 µM (active)
49 | CCC(C(=O)Nc1cccc(-c2nc3cccnc3s2)c1C)c1ccccc1 (stereo not drawn) | – | 20.6 µM (active)
50 | O=C(Nc1nnc(-c2ccccc2F)s1)c1ccccc1F | -14.6% (inactive) | –
51 | Cn1nc(C(F)(F)F)c(-c2ccc(F)cc2)c1NC(=O)CSCC(=O)O | 4.22% (inactive) | –
52 | O=C(Nc1cccc(Cl)c1)Nc1nnc(-c2ccccc2)o1 | – | 16.4 µM (active)
53 | COc1ccc(S(=O)(=O)N2CCc3ccccc32)cc1C(=O)Nc1cc(S(C)(=O)=O)ccc1Cl | – | 4.61 µM (active)
54 | COCCCNc1nc2c(-c3cccc(C(F)(F)F)c3)nnn2c2ccccc12 | -25.1% (inactive) | –
55 | CCC1(C)COC(c2ccc(OC)c(OC)c2)OC1 (stereo not drawn) | -16.8% (inactive) | –
56 | COCCN1Cc2cccc(C(=O)Nc3ccccc3OC)c2C1=O | -19.1% (inactive) | –
57 | Cc1nc(C(F)(F)F)ccc1C(=O)N1CCC1(C)C(=O)NS(=O)(=O)c1ccc(F)cc1F (stereo not drawn) | 11.3% (inactive) | –
58 | COC(=O)c1sccc1NC(=O)c1ccc(Cl)cc1 | -0.329% (inactive) | –
59 | Cn1nnnc1SCC(=O)Nc1nc2ccccc2s1 | -4.07% (inactive) | –
60 | Nc1ncnc2nnsc12 | -6.84% (inactive) | –
61 | Cc1nn(C)c(C)c1S(=O)(=O)N1CCC(CO)(Cc2ccc(Cl)cc2)CC1 | – | 16.4 µM (active)
62 | O=C(NC(=S)Nc1ccc(Br)cc1F)C1CCCCC1 | -23.3% (inactive) | –
63 | C/C(=N\NC(=O)OC(C)(C)C)c1ccc[nH]1 | -16.5% (inactive) | –
64 | COc1ccccc1OCCC(=O)OCC(=O)NCc1ccccc1 | -7.82% (inactive) | –
65 | CCOC(=O)Nc1sc(C(=O)N(C)C)c(C)c1C(=O)OCC | -18.5% (inactive) | –
66 | CCOC(=O)N1CCN(C(=O)C2CCCN(c3ncnc4c3sc3cccc(F)c34)C2)CC1 (stereo not drawn) | – | 6.51 µM (active)
67 | Cn1c(=O)cc(OCC(=O)N2CCN(c3ccccc3)CC2)c2ccccc21 | 1.19% (inactive) | –
68 | Cc1ccc(-n2nc3ccc(NC(=O)/C=C/c4ccco4)cc3n2)cc1C | – | 18.4 µM (active)
